The values below come from PubChem BioAssay (EPA / NIEHS).

Test [1] is described as follows: CLD_ACTIN_6hr: CellzDirect (CLD) Gene Expression Assay for Baseline Control (Actin) at 6 hours (AID 2283676).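 Further: active means increased actin mRNA relative to DMSO vehicle.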 In a few lines: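 Primary human hepatocytes dosed with fresh chemical solutions (vehicle 0.2% DMSO), harvested at 6 h. Actin mRNA quantified by quantitative nuclease protection assay with chemiluminescent read-out, as background control relative to DMSO.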

Read-out in test [2]: Cytochrome P450 2B6 (Homo sapiens) (UniProt P20813)
Put plainly: CLD_CYP2B6_6hr: CellzDirect (CLD) Gene Expression Assay for xenobiotic metabolism (CYP2B6) at 6 hours (AID 2283677).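 Further: actives raise CYP2B6 transcript above DMSO baseline so AC50 marks an inducer.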 In short, it runs like this:
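Primary human hepatocytes dosed with chemicals at multiple concentrations, vehicle 0.2% DMSO; CYP2B6 mRNA induction measured 6 h after dosing by quantitative nuclease protection assay with chemiluminescence, gain of signal fitted relative to DMSO.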

The nature of test [3]: CCTE_Padilla_ZF_144hpf_TERATOSCORE: (Legacy) CCTE's 144 Hour Post-fertilization zebrafish Assay Teratoscore, Padilla Lab (AID 2283679; active means hit-call score of the fitted dose curve at least 0.9, where 1 is the maximum; inactive means score below 0.9;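 on AC50: zebrafish embryos with chorions exposed by immersion from 6-8 hpf to 5 dpf with daily renewal; teratogenicity score from eye scoring of death hatching and malformations at 144 hpf; higher score means more developmental defects relative to DMSO baseline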). In a few lines: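 Larvae scored by eye at 144 hpf for death, hatching and malformations after a day in clean Hanks'. Before that, daily-renewed exposure at 80 uM (0.4% DMSO, 26C) from roughly 6-8 hpf through 5 dpf, 4 embryos per chemical.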

Read-out in test [4]: Glyceraldehyde-3-phosphate dehydrogenase (Homo sapiens) (UniProt P04406)
Put plainly: CLD_GAPDH_6hr: CellzDirect (CLD) Gene Expression Assay for Baseline Control (Glyceraldehyde 3-phosphate dehydrogenase) at 6 hours (AID 2283681).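 Further: active means increased signal relative to DMSO vehicle.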 In short, it runs like this:
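Primary human hepatocytes from two donor preparations, dosed at multiple concentrations with 0.2% DMSO vehicle; GAPDH mRNA measured 6 h after dosing by chemiluminescent quantitative nuclease protection assay (qNPA) on denatured lysates. Serves as background control; cytotoxicity annotated by morphology.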

Read-out in test [5]: HMG-CoA synthase (HMGCS2), HMGCS2 (gene 3158)
Put plainly: CLD_HMGCS2_6hr: CellzDirect (CLD) Gene Expression Assay for HMG-CoA synthase (HMGCS2) at 6 hours (AID 2283682).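 Further: actives raise HMGCS2 transcript above the 0.2% DMSO vehicle baseline.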 In a few lines: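 Primary human hepatocytes dosed daily with fresh chemical, 0.2% DMSO vehicle; HMGCS2 mRNA measured at 6 h by qNPA chemiluminescence. Gain of signal fitted against DMSO; cytotoxicity flagged from phase-contrast morphology.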

Read-out in test [6]: ABC Transporter (ABCB1), ABCB1 (gene 5243)
Put plainly: CLD_ABCB1_24hr: CellzDirect (CLD) Gene Expression Assay for ABC Transporter (ABCB1) at 24 hours (AID 2283684). In a few lines: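 Primary human hepatocytes, two donor preparations, dosed daily with fresh solutions; vehicle 0.2% DMSO; harvested at 24 h. ABCB1 mRNA measured by quantitative nuclease protection assay (chemiluminescence); morphology-based cytotoxicity annotated.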

Read-out in test [7]: Glyceraldehyde-3-phosphate dehydrogenase (Homo sapiens) (UniProt P04406)
Put plainly: CLD_GAPDH_24hr: CellzDirect (CLD) Gene Expression Assay for Baseline Control (Glyceraldehyde 3-phosphate dehydrogenase) at 24 hours (AID 2283692). In short, it runs like this:
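Primary human hepatocytes (two donor preparations) dosed daily for two days, 0.2% DMSO vehicle; GAPDH mRNA measured at 24 h by qNPA chemiluminescence as a background control, gain-of-signal fitted against DMSO.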

Read-out in test [8]: alkyl and aryl transferase (GSTA2), GSTA2 (gene 2939)
The test is described as follows: CLD_GSTA2_24hr: CellzDirect (CLD) Gene Expression Assay for alkyl and aryl transferase (GSTA2) at 24 hours (AID 2283693). In a few lines:
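Primary human hepatocytes (two donor preparations) dosed daily for two days with chemicals at multiple concentrations (vehicle 0.2% DMSO); GSTA2 mRNA at 24 h measured by qNPA chemiluminescence, gain-of-signal versus DMSO.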

Read-out in test [9]: ABC Transporter (ABCB1), ABCB1 (gene 5243)
Put plainly: CLD_ABCB1_48hr: CellzDirect (CLD) Gene Expression Assay for ABC Transporter (ABCB1) at 48 hours (AID 2283695). In a few lines: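 Primary human hepatocytes from two donor preparations dosed daily on two consecutive days with 0.2% DMSO vehicle. Harvest at 48 h. ABCB1 mRNA quantified by qNPA with chemiluminescence and fitted for gain of signal versus DMSO.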

Read-out in test [10]: xenobiotic metabolism (CYP1A2), CYP1A2 (gene 1544)
Put plainly: CLD_CYP1A2_24hr: CellzDirect (CLD) Gene Expression Assay for xenobiotic metabolism (CYP1A2) at 24 hours (AID 2283683). In short, it runs like this: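 Primary human hepatocytes from two donor preparations dosed daily with multiple concentrations of chemical, 0.2% DMSO vehicle. CYP1A2 mRNA at 24 h quantified by qNPA chemiluminescence; gain of signal analyzed relative to DMSO. Cytotoxicity flagged by phase-contrast morphology.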

Read-out in test [11]: Cytochrome P450 3A4 (Homo sapiens) (UniProt P08684)
The test is described as follows: CLD_CYP3A4_6hr: CellzDirect (CLD) Gene Expression Assay for xenobiotic metabolism (CYP3A4) at 6 hours (AID 2283680). In a few lines: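 Primary human hepatocytes (two donor preparations) dosed; CYP3A4 mRNA harvested at 6 h and quantified by qNPA chemiluminescence. Gain of signal fitted against 0.2% DMSO vehicle; cytotoxicity flagged by phase-contrast morphology.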

Read-out in test [12]: Cytochrome P450 2B6 (Homo sapiens) (UniProt P20813)
The test is described as follows: CLD_CYP2B6_24hr: CellzDirect (CLD) Gene Expression Assay for xenobiotic metabolism (CYP2B6) at 24 hours (AID 2283686). In a few lines: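 Primary human hepatocytes dosed daily for two days with fresh solutions, harvested at 24 hours; mRNA induction quantified by qNPA chemiluminescence, gain of signal vs 0.2% DMSO vehicle. Cytotoxicity annotated from phase-contrast morphology.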

Read-out in test [13]: Cytochrome P450 3A4 (Homo sapiens) (UniProt P08684)
Put plainly: CLD_CYP3A4_24hr: CellzDirect (CLD) Gene Expression Assay for xenobiotic metabolism (CYP3A4) at 24 hours (AID 2283689). In short, it runs like this:
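Primary human hepatocytes from two donors dosed daily with fresh compound for two days, 0.2% DMSO vehicle. CYP3A4 mRNA at 24 hr by qNPA chemiluminescence; gain-of-signal fit versus DMSO, cytotoxicity flagged by morphology.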

Read-out in test [14]: Cytochrome P450 3A4 (Homo sapiens) (UniProt P08684)
Put plainly: CLD_CYP3A4_48hr: CellzDirect (CLD) Gene Expression Assay for xenobiotic metabolism (CYP3A4) at 48 hours (AID 2283698). In a few lines:
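Primary human hepatocytes from two donor preparations dosed daily for two days with multiple chemical concentrations, 0.2% DMSO vehicle. CYP3A4 mRNA at 48 h by quantitative nuclease protection assay, chemiluminescence, positive fit versus DMSO; cytotoxicity flagged morphologically.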

Read-out in test [15]: sulfotransferase (SULT2A), SULT2A1 (gene 6822)
The test is described as follows: CLD_SULT2A_24hr: CellzDirect (CLD) Gene Expression Assay for sulfotransferase (SULT2A) at 24 hours (AID 2283694). In short, it runs like this:
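Primary human hepatocytes from two donor preparations were dosed daily with fresh solutions, vehicle 0.2% DMSO. At 24 h, lysates went to quantitative nuclease protection (qNPA) with S1 digestion and chemiluminescent readout. Cytotoxicity was annotated from phase-contrast morphology.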

Read-out in test [16]: Cytochrome P450 2C19 (Homo sapiens) (UniProt P33261)
Put plainly: CLD_CYP2C19_48hr: CellzDirect (CLD) Gene Expression Assay for xenobiotic metabolism (CYP2C19) at 48 hours (AID 2283700).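 Further: fitted upward so actives raise CYP2C19 mRNA above the 0.2% DMSO vehicle.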 In a few lines: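 Primary human hepatocytes (two donor preparations) dosed daily for two days, harvested at 48 h; CYP2C19 mRNA induction measured by qNPA chemiluminescence. Gain-of-signal fitted relative to 0.2% DMSO vehicle as baseline.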

Read-out in test [17]: glucuronosyltransferase (UGT1A1), UGT1A1 (gene 54658)
The test is described as follows: CLD_UGT1A1_24hr: CellzDirect (CLD) Gene Expression Assay for glucuronosyltransferase (UGT1A1) at 24 hours (AID 2283696). In short, it runs like this: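 Primary human hepatocytes from two donor preparations were dosed (0.2% DMSO vehicle) and harvested at 24 h; UGT1A1 mRNA induction was quantified by chemiluminescent qNPA, fitted as gain relative to DMSO.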

Read-out in test [18]: Cytochrome P450 2B6 (Homo sapiens) (UniProt P20813)
Put plainly: CLD_CYP2B6_48hr: CellzDirect (CLD) Gene Expression Assay for xenobiotic metabolism (CYP2B6) at 48 hours (AID 2283699).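 Further: actives raise transcript level above DMSO so potency reflects induction.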 In short, it runs like this:
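Primary human hepatocytes dosed daily for two days over multiple concentrations, 0.2% DMSO vehicle; CYP2B6 mRNA quantified at 48 h by qNPA chemiluminescence. Induction fitted as gain of signal versus DMSO; cytotoxicity annotated by morphology.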

Records with an inconclusive call do not appear. The source made the active and inactive calls. How the source made its calls, unless noted: active means hit-call score of the fitted dose curve at least 0.9, where 1 is the maximum; inconclusive means response in the unintended direction; inactive means score below 0.9.

Glyceraldehyde-3-phosphate dehydrogenase (Homo sapiens), sequence (P04406 whole entry, looked up): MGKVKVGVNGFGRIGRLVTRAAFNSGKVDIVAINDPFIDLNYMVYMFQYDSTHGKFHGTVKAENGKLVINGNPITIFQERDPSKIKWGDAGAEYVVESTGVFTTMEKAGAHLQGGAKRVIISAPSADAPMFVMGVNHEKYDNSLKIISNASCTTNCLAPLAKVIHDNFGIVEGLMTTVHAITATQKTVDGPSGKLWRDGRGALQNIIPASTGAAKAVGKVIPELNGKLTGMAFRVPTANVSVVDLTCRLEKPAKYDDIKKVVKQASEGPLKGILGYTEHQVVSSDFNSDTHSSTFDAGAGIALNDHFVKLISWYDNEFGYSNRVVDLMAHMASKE
Cytochrome P450 3A4 (Homo sapiens), sequence (P08684 whole entry, looked up): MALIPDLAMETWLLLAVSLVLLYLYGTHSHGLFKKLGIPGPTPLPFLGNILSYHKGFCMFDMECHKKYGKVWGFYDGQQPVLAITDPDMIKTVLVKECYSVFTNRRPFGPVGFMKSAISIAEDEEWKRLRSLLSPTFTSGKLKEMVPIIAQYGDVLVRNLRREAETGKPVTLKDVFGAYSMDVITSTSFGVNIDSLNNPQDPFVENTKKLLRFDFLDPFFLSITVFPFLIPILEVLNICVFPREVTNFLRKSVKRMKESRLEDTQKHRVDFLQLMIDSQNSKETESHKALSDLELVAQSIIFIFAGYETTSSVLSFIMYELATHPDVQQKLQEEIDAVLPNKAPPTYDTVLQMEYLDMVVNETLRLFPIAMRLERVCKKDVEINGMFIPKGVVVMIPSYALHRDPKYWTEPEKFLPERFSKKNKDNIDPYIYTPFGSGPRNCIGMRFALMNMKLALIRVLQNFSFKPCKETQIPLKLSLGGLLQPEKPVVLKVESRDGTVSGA
Cytochrome P450 2C19 (Homo sapiens), sequence (P33261 whole entry, looked up): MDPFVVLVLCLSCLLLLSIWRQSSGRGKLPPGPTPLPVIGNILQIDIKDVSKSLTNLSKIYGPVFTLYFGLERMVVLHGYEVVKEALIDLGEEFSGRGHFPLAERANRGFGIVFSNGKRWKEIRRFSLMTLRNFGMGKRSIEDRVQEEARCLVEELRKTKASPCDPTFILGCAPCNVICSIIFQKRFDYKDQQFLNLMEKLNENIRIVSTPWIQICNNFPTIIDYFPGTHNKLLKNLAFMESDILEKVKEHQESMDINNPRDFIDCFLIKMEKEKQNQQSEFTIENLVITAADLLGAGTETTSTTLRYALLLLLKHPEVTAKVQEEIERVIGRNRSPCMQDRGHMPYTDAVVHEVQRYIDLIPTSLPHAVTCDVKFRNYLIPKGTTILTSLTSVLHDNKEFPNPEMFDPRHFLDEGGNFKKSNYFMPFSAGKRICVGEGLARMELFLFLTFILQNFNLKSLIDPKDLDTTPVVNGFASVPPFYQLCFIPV

On to `N#CSCSC#N`, for which the compound was called inactive in [1], in [2], in test [4], in test [5], in test [6] and in test [7]. Also, the outcome in test [8] and in [9] was inactive. The half-maximal activity concentration (AC50) – broadly, the concentration at which the activity in the assay is half-maximal – in [3] is 5.18 µM (active).
Turning to `CN(C)[C@@H]1C(=O)C(C(N)=O)=C(O)[C@@]2(O)C(=O)C3=C(O)c4c(O)cccc4[C@@](C)(O)[C@H]3[C@H](O)[C@@H]12`, the result in [1], in test [2], in test [3], in [5], in [10] and in [7] was inactive. Further, the compound was classed as inactive in [8].
Take `C#CCC1=C(C)C(OC(=O)C2C(C=C(C)C)C2(C)C)CC1=O` (centres undefined): the outcome in test [1], in [4], in test [5], in test [7], in test [8] and in test [9] was inactive. The AC50 is 2.76 µM (active) in [3]; 2.84 µM (active) in test [11]; 20 µM (active) in test [10]; 4.23 µM (active) in test [12]; 4.64 µM (active) in test [13].
In the case of `CN(C)C(=O)Nc1cccc(C(F)(F)F)c1`, the result in test [1], in test [3], in test [11], in test [5], in [8] and in [9] was inactive. The values for the AC50 in test [10], in [12] and in [14] were 3.66 µM (active), 4.64 µM (active) and 20 µM (active), respectively.
`CC(C)=CC1C(C(=O)OCN2C(=O)C3=C(CCCC3)C2=O)C1(C)C` (centres undefined): the call in [1], in test [11], in test [4], in test [10], in [7] and in [15] was inactive. Further, the compound was classed as inactive in test [16]. The values for the AC50 in test [2] and in test [3] were 5.94 µM (active) and 12.3 µM (active), respectively.
On to `CNC(=O)ON=C(SC)C(=O)N(C)C`, for which the compound was classed as inactive in test [1], in [3], in [11], in test [4], in test [5] and in test [10]. The call in [13], in [7], in [8], in test [9], in test [17] and in test [16] was inactive.
Regarding `CN(C)NC(=O)CCC(=O)O`, the compound was classed as inactive in test [1], in test [2], in [3], in test [11], in test [4] and in test [5]. Moreover, the result in test [10], in [7], in [9], in [17] and in [16] was inactive.
As to `CCCCN(CC)c1c([N+](=O)[O-])cc(C(F)(F)F)cc1[N+](=O)[O-]`, the compound was classed as inactive in test [1], in test [11], in test [4], in test [6], in test [8] and in test [9]. The AC50 in test [2] was 2.13 µM (active); in test [3] it was 5.08 µM (active); in test [10], 7.29 µM (active).
As for `C[N+]1(C)CCCCC1`, the compound was classed as inactive in test [1], in [3], in test [11], in test [8], in test [9] and in test [18]. Also, in test [16], the call was inactive. For the same compound, the AC50 in test [13] was 1.89 µM (active).
Turning to `CCCCSP(=O)(SCCCC)SCCCC`, the compound was classed as inactive in test [1], in test [11], in test [4] and in test [9]. Besides, the AC50 in test [2] was 1.9 µM (active); in test [3], 0.205 µM (active); in [10], 2.48 µM (active); in [12], 1.9 µM (active); in test [13] it was 1.9 µM (active).
